This is part of a sample that, as a whole, favours compounds with a hit. Of some 79,000 tested, about 15% had one in any assay. A number with no mark means an inactive call. The source made the active and inactive calls. Rule as the data show it: active = growth inhibition above about 70%; inactive = the rest.

This assay can be described thus: NCI Yeast Anticancer Drug Screen. Data for the rad50 strain (AID 155).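 Also: 0% = growth of vehicle-only cultures of the same strain.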 As to conditions: S. cerevisiae rad50 strain growth inhibition; at 5.0 µM (retest, dose inferred, filed as 0.5); hits give high values. In outline:
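Inhibition values express reduced yeast growth in compound-treated cultures relative to vehicle-treated controls.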
In the case of `CCOC(=O)C1C(O)=C(P(=O)(C2=C(O)C(C(=O)OCC)C(c3ccc(OC(C)=O)cc3)C(C(=O)O)C2=O)N(CCCl)CCCl)C(=O)C(C(=O)O)C1c1ccc(OC(C)=O)cc1` (stereo not given), the growth inhibition was 16%.
In the case of `c1ccc([As+](c2ccccc2)(c2ccccc2)c2cccc3ccccc23)cc1` it was 88% (active).
The figure for `CCCCCCCCc1ccc(OCCN(CCCl)CCCl)cc1` is 3%; for `S=C=NCCc1ccccc1` it is -12%.
In the case of `COC1=C(Cl)C(=O)c2ccccc2C1=O` it was 8%; in that of `CN(C)c1ccc(N=Nc2cccc(C(=O)[O-])c2)cc1.CN(C)c1ccc(N=Nc2cccc(C(=O)[O-])c2)cc1.NC1CCCCC1N.O=[N+]([O-])O.[Pt+4]`, 1%.
On to `CCOC(=O)c1ccc(N=Cc2ccc(N(CCCl)CCCl)cc2C)cc1`, for which the growth inhibition is -4%.
The figure for `O=c1s[se]c2ccccc12` is 27%.
In the case of `CC1CCC2(OC1)OC1C(O)C3C4CCC5CC(OC6OC(CO)C(OC7OC(CO)C(O)C(OC8OCC(O)C(O)C8O)C7OC7OC(CO)C(O)C(OC8OC(CO)C(O)C(O)C8O)C7O)C(O)C6O)C(O)CC5(C)C4CCC3(C)C1C2C` (stereo not given), the growth inhibition is 95% (active).
For `CN(C)c1ccc(/C=C/c2cc3scc(-c4ccccc4)[n+]3c3ccccc23)cc1`, the growth inhibition was -2%.
In the case of `CSCCC([NH-])C(=O)O.CSCCC([NH-])C(=O)O.[Zn+2]` (stereo not given) it was 2%; in that of `O=C(O)CN1CCN(CC(=O)O)CC(=O)[O][Hg][O]C(=O)C1`, 100% (active); in that of `Cc1c2ccncc2c(CN(CCCl)CCCl)c2c3ccccc3n(C)c12`, 10%.
For `COc1ccc(P2(=S)Oc3ccc(C(c4ccccc4)(c4ccccc4)c4ccccc4)cc3O2)cc1` (stereo not given), the growth inhibition is 36%.
For `Cc1cc[n+](C2=C(Nc3c(C)cccc3C)C(=O)c3ccccc3C2=O)cc1`, the growth inhibition was 44%.
In the case of `C(#C[PH+](c1ccccc1)c1ccccc1)c1ccccc1.C(#C[PH+](c1ccccc1)c1ccccc1)c1ccccc1.C(#C[PH+](c1ccccc1)c1ccccc1)c1ccccc1.[C-]#[O+].[C-]#[O+].[C-]#[O+].[Cr]` it was 29%.
`CC(=O)O.[RuH].c1ccc([PH+](c2ccccc2)c2ccccc2)cc1.c1ccc([PH+](c2ccccc2)c2ccccc2)cc1.c1ccc([PH+](c2ccccc2)c2ccccc2)cc1`: the growth inhibition is -10%.
The figure for `O=C(N/N=C/c1cc(Br)cc(Br)c1[O-])c1ccccc1O.O=C(N/N=C/c1cc(Br)cc(Br)c1[O-])c1ccccc1O.[Ni+2]` is 97% (active).
In the case of `O=C(C[n+]1ccccc1)C1CCc2ccccc2C1` (stereo not given) it was -3%; in that of `CC(=O)[O-].CC(=O)[O-].O=C(N/N=C/c1cc(Cl)cc(Cl)c1[OH2+])c1ccncc1.[Zn+2]`, 4%; in that of `ClCCN(CCCl)CCN1c2ccc3ccccc3c2Sc2ccc3ccccc3c21`, -3%.
In the case of `C=CCc1cc(Cl)ccc1OC(=O)N(C)C` it was 5%.
With `CC(=O)[O][Sn]([CH3])([CH3])[c]1ccccc1`, the growth inhibition was 2%.
In the case of `NCCNCCNCCNCCN` (tested in a mixture with another compound) it was 0%; in that of `CC(=O)[CH-]C(C)=O.CC(=O)[CH-]C(C)=O.[O-]c1ccccc1.[O-]c1ccccc1.[Ti+4]`, 25%.
As for `NC(=O)c1ccc(C(=O)Nc2ccc([As](=O)(O)O)cc2)cc1`, the growth inhibition is 30%.
With `[C-]#[O+].[C-]#[O+].[CH3][Sn]([CH3])[c]1ccccc1.[Fe+5].[c-]1[c-][c-][cH-][c-]1`, the growth inhibition is 7%.
In the case of `CC(C)(C)S.[Hg]`, the growth inhibition is 68%.
In the case of `O=C(O)C(O)(c1ccc(-c2ccccc2)cc1)c1ccc(-c2ccccc2)cc1` it was 16%.
The figure for `Cc1ccc2c(-c3ccccc3)c3ccccc3[s+]c2c1` is 2%; for `CCOC(=O)[C]1([Pb]([CH3])([CH3])[CH3])N=NC(C(=O)OC)=C1C(=O)OC` (stereo not given) it is 6%; for `CCCNC1=C(C)C(=O)C2=C(C1=O)[C@H](COC(N)=O)[C@]1(OC)[C@@H]3N[C@@H]3CN21` it is 15%.
In the case of `CC(=O)c1ccc(-[n+]2c(C)cc(-c3ccccc3)cc2C)cc1` it was -11%.
`CN1C(=O)C23CC4=CC=CC(O)C4N2C(=O)C1(CO)SS3` (stereo not given): the growth inhibition was 99% (active).
Consider `CCN1CCC(O)(c2ccc(O)cc2)C(C(=O)c2ccc(O)cc2)C1` (stereo not given), for which the growth inhibition is -9%.
The figure for `CCCCCCCC[As](C)(=O)O` is -151%; for `CCCCCCC(=O)[O][Hg][c]1ccccc1` it is 99% (active); for `CCC[CH2][Sn]1([CH2]CCC)[O]C(=O)CN=Cc2ccccc2[O]1` it is 88% (active).
Regarding `C[C@]12CC[C@H](O)C[C@@H]1CC[C@@H]1[C@@H]2CC[C@]2(C)C(=O)/C(=C/O)C[C@@H]12`, the growth inhibition is -1%.
In the case of `CC(CCc1ccccc1)NC(C)C(O)c1ccc(O)cc1` (stereo not given) it was 1%.

The values above are taken from PubChem BioAssay (NCI).
